According to PubChem BioAssay (NCI):
About 83,000 compounds went through this panel and 20% of them were active in at least one assay; those are over-represented in the sample as a whole.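 Cells were grown in 96-well plates and exposed to the test compound at a single concentration for 48 hours; results are reported as percent growth, with values below 10 considered active.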 Unmarked numbers belong to inactive results. The source made the active and inactive calls.

What was measured:
Assay in all cases: NCI-60 one-dose screen, 48 h (100 = growth as untreated, 0 = no growth, -100 = all killed)
Conditions in all cases: 10 µM unless noted
T-47D breast = test system: T-47D breast
BT-549 breast = test system: BT-549 breast
MDA-MB-435 melanoma = test system: MDA-MB-435 melanoma
SW-620 colon = test system: SW-620 colon
MCF7 breast = test system: MCF7 breast
HCT-116 colon = test system: HCT-116 colon
HCC-2998 colon = test system: HCC-2998 colon
KM12 colon = test system: KM12 colon

| Structure (SMILES) | growth (T-47D breast) | growth (BT-549 breast) | growth (MDA-MB-435 melanoma) | growth (SW-620 colon) | growth (MCF7 breast) | growth (HCT-116 colon) | growth (HCC-2998 colon) | growth (KM12 colon) |
| --- | --- | --- | --- | --- | --- | --- | --- | --- |
| CNC(=O)NCC1OC(n2cnc3c(NC(=O)Nc4ccccc4)ncnc32)C2OC(=O)CC12 (stereo not drawn) | 91.6% | 100% | 101% | 106% | 97.9% | 98.7% | 93.1% | 106% |
| C#CCOc1ccc2nc(CCl)c(Cl)c(Nc3cccc(C(F)(F)F)c3)c2c1 | 65.9% | 60.6% | 84.1% | 66.4% | 40.7% | 64% | 98.3% | 93.6% |
| CCN1C(=O)N(c2ccccc2)C2NC(=S)N(/N=C/C=C/c3ccccc3OC)C21 (stereo not drawn) | 42.3% | 20.4% | -27.5% (active) | 22.2% | 7.64% (active) | 9.02% (active) | 14.8% | 11.3% |
| Fc1cc2[nH]ncc2c2c3c(c(-c4cn[nH]c4C(F)(F)F)nc12)CCCC3 | -16.2% (active) | -64.2% (active) | 26.2% | 4.23% (active) | 2.27% (active) | 1.05% (active) | -14.2% (active) | 9.4% (active) |
| O=C1Nc2ccc(Cl)cc2/C1=C/c1ccc[nH]1 | 13% | 48.7% | 96.5% | 112% | 16.2% | 87.1% | 65.8% | 13.5% |
| CCOC(=O)NCCCC(=O)NCCc1ccccc1 | 100% | 110% | 109% | 111% | 97.8% | 97.6% | 99.1% | 96.6% |
| CCOC(=O)C#Cc1c(C(=O)OCC)nnn1[C@@H]1O[C@H](COC)[C@@H](OC)[C@H]1OC | 15.2% | 98.7% | 98.7% | -38.7% (active) | 8.52% (active) | 84% | 128% | 105% |
| CSc1ccc2c3c(n(CCCn4ccnc4)c(=O)c2c1)-c1ccccc1C3=O | 15.9% | 63.4% | 64.6% | 31.5% | 9.87% (active) | 10.6% | 75.9% | 45.4% |
| Cc1cc(C(=O)CCCC(=O)c2cc(C)c(O)c(C)c2)cc(C)c1O | 84.6% | 112% | 101% | 98.9% | 86.5% | 86.8% | 46% | 102% |
| C=C1C(=O)O[C@H]2[C@H]1CC/C(COC(=O)C(=O)c1c[nH]c3ccc(Cl)cc13)=C\CC[C@@]1(C)O[C@@H]21 | -44.9% (active) | -87.2% (active) | -96.4% (active) | -75.5% (active) | -32.5% (active) | -99.6% (active) | -75.9% (active) | -72.8% (active) |
| Cc1nc(N/N=C/c2cn(-c3ccccc3)nc2-c2cc3ccccc3oc2=O)sc1N=Nc1ccccc1 | 83.2% | 78.3% | 3.67% (active) | 78.8% | 68.3% | 87.4% | 104% | 63.7% |
| N#Cc1ccc(O)c(C2=NCC(c3ccc(-c4ccccc4)cc3)O2)c1 (stereo not drawn) | -1.94% (active) | 16.3% | 26.8% | 23.9% | 10.3% | 9.12% (active) | 34.8% | 16.6% |
| CSc1ccc2c3c(n(C[C@H](O)CO)c(=O)c2c1)-c1ccccc1C3=O | 27.3% | 46.9% | 72% | 27.6% | 11.5% | -20.6% (active) | 88.8% | 25.3% |
| COc1ccc(Cl)cc1Nc1nc(C(F)(F)F)ccc1C(=O)N/N=C/c1ccc([N+](=O)[O-])cc1 | 7.15% (active) | 18.6% | 15.9% | 5.81% (active) | -8.58% (active) | 11.3% | -27.8% (active) | -3.54% (active) |
| COc1ccc2c(c1)CC[C@@H]1[C@@H]2CC[C@]2(C)c3c(cc(C#N)c4c3sc3ccccc34)C[C@@H]12 | 102% | 114% | 105% | 99.5% | 106% | 108% | 92.7% | 109% |
| CN(C)Cc1ccc(NC(=O)c2cncc(C#Cc3cnc(N)c4ncccc34)c2)cc1C(F)(F)F | 99% | 102% | -75.1% (active) | -78.7% (active) | -72.4% (active) | 47.7% | 3.86% (active) | -40.4% (active) |
